From PubChem BioAssay come the findings set out here.

Calls of active or inactive are those of the source.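 How the source made its calls, unless noted: active means fluorescence slope after compound addition differing from the mean of all screened samples at 99.7% confidence, in either direction; inactive means the rest.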

A word on the inhibition: it is the relative decrease from the control value, in per cent.

The nature of assay [1]: inhibitors of TNFa-induced NFkB p65 translocation, primary screen, imaging, HUVEC, MLSMR starter and 10KST1 sets (AID 438;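 active means inhibition above 20% together with a positive visual image hit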;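 further: compound added about 3h40 before a 20 min TNFalpha stimulation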;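 on inhibition: signal is the nuclear over cytoplasmic p65 intensity ratio per well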). The following applies: HUVEC TNFa-induced p65 nuclear translocation; cell count: measured here: nuclei count (cytotoxicity indicator), at 2.08 µM; inhibition: at 2 µM, stronger effect = higher value, 0% TNFa-plus-vehicle, 100% no-TNFa wells.
The nature of assay [2]: inhibitors of mutant huntingtin aggregation, primary screen, imaging, exon1htt(103Q)mCFP cells, high-content imaging (AID 483;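 active means visual image review flags a hit and inhibition of aggregation exceeds 20%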;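 further: compound exposure lasted 3 days before fixation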;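 on nuclei count: percent of the per-plate median nuclei count of sample wells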). The following applies: exon1htt(103Q)mCFP cell line, aggregate imaging, at 2 µM; inhibition of aggregation: stronger effect = higher value; nuclei count: measured here: cell count, toxicity.
The nature of assay [3]: inhibitors of E-selectin induction by TNFa, primary screen, imaging, HUVEC, immunofluorescence, MLSMR starter and 10KST1 sets (AID 487;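 active means visually confirmed hit in the image check and inhibition above 20%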;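 on inhibition: signal is fraction of cell area covered by stained E-selectin grains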;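 on nuclei count: 100% = median nuclei count of all wells on the same plate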). As to conditions: HUVEC TNFalpha-induced E-selectin immunofluorescence imaging, at 2 µM; inhibition: stronger effect = higher value; nuclei count: measured here: cell number, toxicity.
For assay [4], the target named is Voltage-gated potassium channel subunit beta-2 (Rattus norvegicus) (UniProt P62483). Put plainly: KvBeta enzyme negative modulators, primary screen, biochemical, NADPH fluorescence (AID 622;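 active means fluorescence slope higher than the sample average by over 3 SD, cut at about -0.22 in these data, passing the limit was not always enough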;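 further: slope of raw intensity against log time taken from 70 to 1610 s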). The following applies: recombinant KvBeta, 4-cyanobenzaldehyde reduction, at 10 µM, stronger effect = higher value.
Voltage-gated potassium channel subunit beta-2 (Rattus norvegicus), sequence (P62483 whole entry, looked up): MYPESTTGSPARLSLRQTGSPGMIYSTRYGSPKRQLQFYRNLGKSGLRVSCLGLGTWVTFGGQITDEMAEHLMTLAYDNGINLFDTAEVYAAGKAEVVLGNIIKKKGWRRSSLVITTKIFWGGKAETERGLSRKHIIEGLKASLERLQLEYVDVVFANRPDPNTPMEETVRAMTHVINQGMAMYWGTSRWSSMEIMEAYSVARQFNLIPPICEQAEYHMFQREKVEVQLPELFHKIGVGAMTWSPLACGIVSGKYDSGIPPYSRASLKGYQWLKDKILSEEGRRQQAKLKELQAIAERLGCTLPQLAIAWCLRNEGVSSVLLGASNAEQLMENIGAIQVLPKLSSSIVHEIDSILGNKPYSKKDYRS
The target is the same in assay [5]. The assay can be described thus: KvBeta positive modulators, primary screen, biochemical, NADPH fluorescence (AID 623;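 active means NADPH fluorescence slope more negative than the mean of all samples by about 3 SD, 99.7% confidence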;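 further: fluorescence intensity change per second fitted from 20 to 320 s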). As to conditions: Recombinant KvBeta, NADPH fluorescence decrease slope, 10 min; at 10 µM; stronger effect = lower value.
The target in assay [6] is Alpha-2C adrenergic receptor (Homo sapiens) (UniProt P18825). Put plainly: modulators of alpha2C/GIRK thallium flux, primary screen, cell-based, HEK293 alpha2C/GIRK1/2 (AID 624).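 Further: slope of fluorescence ratio to pre-addition baseline per second over 15 to 24 s.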 As to conditions: thallium flux BTC fluorescence, at 10 µM, actives lie on both sides.
Alpha-2C adrenergic receptor (Homo sapiens), sequence (P18825 whole entry, looked up): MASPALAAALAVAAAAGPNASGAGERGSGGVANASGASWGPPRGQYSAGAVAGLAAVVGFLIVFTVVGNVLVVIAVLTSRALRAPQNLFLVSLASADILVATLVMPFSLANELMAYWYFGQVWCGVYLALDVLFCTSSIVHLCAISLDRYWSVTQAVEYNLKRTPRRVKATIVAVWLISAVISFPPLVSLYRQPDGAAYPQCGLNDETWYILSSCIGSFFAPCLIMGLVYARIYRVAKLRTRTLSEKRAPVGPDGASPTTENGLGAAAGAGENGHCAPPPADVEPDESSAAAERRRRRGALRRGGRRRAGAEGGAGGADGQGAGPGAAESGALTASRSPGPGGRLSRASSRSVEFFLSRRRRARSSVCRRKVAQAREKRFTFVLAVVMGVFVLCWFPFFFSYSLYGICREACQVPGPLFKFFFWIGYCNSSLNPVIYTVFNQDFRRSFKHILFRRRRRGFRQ
Assay [7] in a line: inhibitors of Sendai virus-induced IRF3 signaling, primary screen, TLR/RLR signaling modifier project, cell-based, Sendai virus stimulus, luciferase, 10K MLSCN set (AID 602276;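 active means inhibition at or above 50% at 10 µM; inactive means inhibition below 50%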;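 further: firefly luciferase from ISG56 promoter only with Renilla not read in this screen; 0% = Sendai virus plus DMSO and 100% = medium plus DMSO without virus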). As to conditions: HEK293 RL24 IRF3 luciferase reporter, at 10 µM, stronger effect = higher value. (Reporter assays use an easily measured gene product as a stand-in for the process of interest.)
The nature of assay [8]: inhibitors of poly I:C-induced TLR3 signaling, primary screen, cell-based, poly I:C stimulus, luciferase, 10K MLSCN set (AID 602277;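 active means inhibition of the reporter signal at or above 50%; inactive means inhibition below 50%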). The following applies: HEK293-TLR3 RL24 IRF3 luciferase reporter, at 10 µM, stronger effect = higher value.

Consider `COC(=O)c1sc(N)c(C(=O)OC)c1COC(=O)C1CC(=O)N(Cc2ccco2)C1` (stereo not drawn), for which the cell count in assay [1] came to 303. Also, the inhibition in assay [1] is -1.9% (inactive); in assay [3] it was -45.6% (inactive); in assay [7] it was 15.8% (inactive); in assay [8], 11.9% (inactive). For the same compound, the inhibition of aggregation in assay [2] is -1.7% (inactive). Also, the figures for the nuclei count in assay [2] and in assay [3] were 100% and 124%, respectively. Also, in assay [4], the fluorescence slope was -0.265 (inactive). Besides, the NADPH fluorescence slope in assay [5] is -4.3e-05 (inactive). For the same compound, the slope in assay [6] is 0.00671 (inactive).
Turning to `CCOc1ccc(S(=O)(=O)Nc2ccc(Cl)cn2)c(C)c1C`, in assay [1], the cell count is 536. For the same compound, the inhibition was -35.7% (inactive) in assay [1], -43.3% (inactive) in assay [3], 4.93% (inactive) in assay [7] and 26.8% (inactive) in assay [8]. Further, in assay [2], the inhibition of aggregation is 20.2% (inactive). Besides, the results for the nuclei count in assay [2] and in assay [3] were 87.4% and 101%, respectively. In assay [4], the fluorescence slope was -0.475 (inactive). Besides, the NADPH fluorescence slope in assay [5] was -3e-05 (inactive). Further, the slope in assay [6] was 0.00637 (inactive).
For the compound `COC(=O)c1oc2ccc(Br)cc2c1NC(C)=O`, the cell count in assay [1] is 644. The inhibition is -0.8% (inactive) in assay [1], -28.5% (inactive) in assay [3], 16.9% (inactive) in assay [7] and 30.7% (inactive) in assay [8]. Besides, in assay [2], the inhibition of aggregation is 35.6% (active). The nuclei count in assay [2] is 90.2%; in assay [3], 112%. The fluorescence slope in assay [4] was -0.575 (inactive). In addition, the NADPH fluorescence slope in assay [5] was -3.5e-05 (inactive). Also, the slope in assay [6] is 0.00664 (inactive).
Consider `CCOc1ccc(N(CC(=O)NC2CCCC2)S(=O)(=O)c2c(C)[nH]c(=O)[nH]c2=O)cc1`, for which, in assay [1], the cell count came out at 552. In addition, the inhibition is 14% (inactive) in assay [1], -159% (inactive) in assay [3], 4.96% (inactive) in assay [7] and 15.6% (inactive) in assay [8]. Also, the inhibition of aggregation in assay [2] is 15.7% (inactive). Also, the nuclei count in assay [2] worked out at 107%; in assay [3], 132%. Besides, the fluorescence slope in assay [4] was -0.518 (inactive). In assay [5], the NADPH fluorescence slope is -5.9e-05 (inactive). Moreover, the slope in assay [6] was 0.00723 (inactive).
Consider `Cn1nnnc1SCSc1nnnn1C`, for which, in assay [1], the cell count was 626. Moreover, the inhibition in assay [1] was -16.6% (inactive); in assay [3], -58% (inactive); in assay [7], 0.0465% (inactive); in assay [8] it was -3.07% (inactive). Moreover, in assay [2], the inhibition of aggregation is 4.1% (inactive). For the same compound, the values for the nuclei count in assay [2] and in assay [3] were 56.1% and 93.3%, respectively. For the same compound, the fluorescence slope in assay [4] is -0.585 (inactive). In addition, the NADPH fluorescence slope in assay [5] was -4.7e-05 (inactive). Also, in assay [6], the slope was 0.00536 (inactive).
For the compound `CCCNC(=O)C1=C(C)C(=O)OC12CCC(C)CC2` (stereo not drawn), the cell count in assay [1] was found to be 666. Besides, the inhibition in assay [1] is 1.6% (inactive); in assay [3], -28.8% (inactive); in assay [7], 3.82% (inactive); in assay [8], 12% (inactive). In assay [2], the inhibition of aggregation is -3.8% (inactive). The nuclei count in assay [2] and in assay [3] was 115% throughout. Besides, in assay [4], the fluorescence slope was -0.589 (inactive). In assay [5], the NADPH fluorescence slope was 1.9e-05 (inactive). Besides, in assay [6], the slope is 0.00681 (inactive).
Turning to `Cc1nc2nc(-c3cccnc3)nn2c(C)c1Cl`, the cell count in assay [1] turned out to be 689. Moreover, the inhibition in assay [1] is -13.8% (inactive); in assay [3] it was -32.8% (inactive); in assay [7] it was -17.9% (inactive); in assay [8] it was -15.3% (inactive). Moreover, the inhibition of aggregation in assay [2] is -5.4% (inactive). For the same compound, the figures for the nuclei count in assay [2] and in assay [3] were 81.3% and 107%, respectively. Besides, the fluorescence slope in assay [4] is -0.333 (inactive). In assay [5], the NADPH fluorescence slope is -3.7e-05 (inactive). The slope in assay [6] was 0.00559 (inactive).
As for `COc1cc(Cn2c(-c3nonc3N)nc3ccccc32)ccc1C`, in assay [1], the cell count was 329. The inhibition in assay [1] was -1.5% (inactive); in assay [3], -20.1% (inactive); in assay [7], 29.4% (inactive); in assay [8], 53.2% (active). For the same compound, in assay [2], the inhibition of aggregation is -18.3% (inactive). Also, the nuclei count came to 65% in assay [2] and 99.4% in assay [3]. For the same compound, the fluorescence slope in assay [4] was -0.591 (inactive). Moreover, the NADPH fluorescence slope in assay [5] was -1.7e-05 (inactive). Besides, in assay [6], the slope is 0.00556 (inactive).
